Results: PubChem BioAssay AID2551 (National Center for Advancing Translational Sciences (NCATS), 2010)
Hit rate of the full screen: of about 310,000 compounds, about 17,000 (5.5%) were called active. Not shown: some 11% with an inconclusive outcome. Only a selection was taken, and actives are over-represented in it overall. Unmarked numbers belong to inactive results. Calls come from the whole dose curve; as a rule, active = well fitted inhibition curve with a large enough effect; inconclusive = small, poorly fitted or top-dose-only effect, or effect the other way; inactive = no such curve, though single readings can be large or run the other way.

The compounds below were run against Nuclear receptor ROR-gamma (Mus musculus) (UniProt P51450) (assay: qHTS for inhibitors of ROR gamma transcriptional activity). Details: Drosophila S2 Gal4-RORgamma UAS-luciferase reporter, 20 h; series mostly up to 53.6 µM; activity change, negative = inhibition: at the top concentration.
Procedure, shortened: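 Read-out: Photinus luciferase luminescence; inhibitors lower reporter signal. Insect Schneider cells with Gal4-ROR gamma fusion under metallothionein promoter, UAS reporter; 700 uM final copper sulfate induction, 20 hr, ambient temperature.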
% is set by controls: 0 for no effect and ±100 for the full control effect; potency is the fitted concentration of half-maximal effect.
Note: nearly all actives have a fitted effect of over 60% in size.

Nuclear receptor ROR-gamma (Mus musculus), sequence (P51450 whole entry, looked up, the tested form may be a part): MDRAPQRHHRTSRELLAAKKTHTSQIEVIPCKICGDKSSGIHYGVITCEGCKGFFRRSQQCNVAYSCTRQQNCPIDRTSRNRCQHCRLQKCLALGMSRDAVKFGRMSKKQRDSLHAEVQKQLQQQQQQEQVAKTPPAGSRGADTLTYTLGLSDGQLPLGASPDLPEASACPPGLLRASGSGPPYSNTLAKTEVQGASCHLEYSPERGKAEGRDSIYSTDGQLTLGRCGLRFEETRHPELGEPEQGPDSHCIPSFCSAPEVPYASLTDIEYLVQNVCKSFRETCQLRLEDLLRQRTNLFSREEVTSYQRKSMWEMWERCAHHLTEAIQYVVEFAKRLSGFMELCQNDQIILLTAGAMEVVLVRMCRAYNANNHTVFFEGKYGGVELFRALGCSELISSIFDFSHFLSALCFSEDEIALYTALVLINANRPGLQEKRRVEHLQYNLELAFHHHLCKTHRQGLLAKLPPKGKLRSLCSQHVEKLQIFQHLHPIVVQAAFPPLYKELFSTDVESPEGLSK

For `CC(=O)NC(=S)NNC(=O)c1ccc(Br)cc1`, the Potency was 12.6 µM (active).
In the case of `COc1ccc(C(=O)NNC(=S)NC(=O)c2ccccc2)cc1`, the Potency is reported as 4.47 µM (active).
For `CCN1C(=NCCc2cccnc2)N[C@@H](c2ccccc2)C(C(=O)OC)=C1C`, the Potency was “inactive”.
In the case of `C=CCn1c(=S)[nH]c2nc3c(cc2c1=O)COC(C)(C)C3`, the Potency is reported as 3.98 µM (active).
For `CCc1ccc(NC2Nc3cc(C)nn3S2)cc1` (stereo not given), the Potency was 1.58 µM (active).
In the case of `CCn1c(-c2ccncc2)n[nH]c1=S`, the Potency is reported as 5.01 µM (active).
For `CC(C)n1c(-c2ccncc2)n[nH]c1=S`, the Potency was 12.6 µM (active).
With `CCn1c(-c2ccoc2C)n[nH]c1=S` the Potency was 11.2 µM (active).
In the case of `CCCc1cc(-c2n[nH]c(=S)n2CC)c2ccccc2n1`, the Potency is reported as 11.2 µM (active).
With `Cc1ccc(Cn2c(NC(=O)c3ccco3)nc3ccccc32)cc1` the Potency was 0.282 µM (active).
`CC(=O)Nc1nc2ccccc2n1Cc1ccc(C)cc1` was tested, and the Potency was 1.26 µM (active).
`CCC(=O)Nc1nc2ccccc2n1Cc1ccccc1C` was tested, and the Potency was 2 µM (active).

Point of comparison: `O=C(Nc1ccc(CN2CCOCC2)cc1)c1cc(Cl)ccc1Cl`, “activity change, negative = inhibition” value 11.1%. Against it:
- Cc1cc(C)c2[nH]c(=O)c(CN(Cc3ccccc3)C(=S)NCCCN(C)C)cc2c1 — lower, -4.36%
- CNC(=S)NNC(=O)c1ccc(N(C)C)cc1 — lower, -16.2%
- COCCNC(=S)N(Cc1cccnc1)Cc1ccc(OC)c(OC)c1 — lower, -17.6%
- COc1ccc(OCC(=O)Nc2ccc(NC(=O)c3ccco3)c(C)c2)cc1 — lower, 0.594%
- COc1ccc(C(=O)NNC(=O)c2cc(C)[nH]n2)cc1 — higher, 27.8%
- COc1ccc(OCC(=O)NNC(=O)c2ccc(-c3ccccc3)cc2)cc1 — lower, -11.6%
- Cc1ccc(N(CC(=O)NC2CCCCC2)C(=O)CCCC(=O)Nc2ccccn2)c(C)c1 — lower, 2.53%
- O=C(NCc1ccco1)C(c1ccncc1)N(C(=O)Cn1nnc2ccccc21)c1ccccc1 (stereo not given) — higher, 19.7%
- O=C(Nc1cccc(Cl)c1Cl)c1ccccc1NC(=O)C1CC=CCC1C(=O)O (stereo not given) — higher, 25.4%
- CCc1ccc(C(CNc2nc(C(F)(F)F)nc3ccccc23)N(C)C)cc1 (stereo not given) — lower, -35.8%
- O=C(Nc1cccc(Br)c1)c1ccc2snnc2c1 — higher, 39.2%
- O=S(=O)(c1cccc(Cn2nnc(-c3ccc(F)cc3)n2)c1)N1CCOCC1 — higher, 40.7%
- CC1(C(=O)O)CCC(C(=O)Nc2ccc(Cl)c(Cl)c2)C1(C)C (stereo not given) — lower, -9.86%
- CC(C)CCSc1ncnc2c1oc1nc3c(cc12)COC(C)(C)C3 — lower, -5.74%
- CC1(C)Cc2nc3sc4c(SCC(=O)NC(c5ccccc5)c5ccccc5)ncnc4c3cc2CO1 — higher, 35.8%
- Cc1cc(C)nc(NS(=O)(=O)c2ccc(N3C(=O)C4CCCCC4C3=O)cc2)n1 (stereo not given) — higher, 15.9%
- CCc1ccc(NC(=O)C(=O)NNC(=O)c2cccs2)cc1 — lower, -38.2%
- CCOC(=O)c1ccc(NC2Nc3cc(C)nn3S2)cc1 (stereo not given) — higher, 21.8%
- Cc1ccccc1NC(=O)Cn1cc(C(=O)C2CC2)c2ccccc21 — lower, -6.18%
- CC1CCCCN1C(=O)Cn1c(=O)oc2cc(S(=O)(=O)N3CCCCC3)ccc21 (stereo not given) — higher, 11.6%
- CCSc1nc2sc3c(c2c(=O)n1-c1ccc(C)cc1)CCN(C)C3 — lower, -4.38%
- O=C(c1ccc(OC2CCN(C/C=C/c3ccc(F)cc3)CC2)cc1)N1CCCCC1 — lower, -4.55%
- CCOC(=O)CSc1nnc(-c2ccncc2)o1 — lower, -10.8%
- CCCc1cc(=O)[nH]c(SCC(=O)OCc2ccccc2)n1 — lower, -8.09%
- CCn1c(C(C)NC(=O)c2ccc(C)cc2)n[nH]c1=S (stereo not given) — lower, -40.5%
- CCn1c(SCC(=O)Nc2nc3ccc(OC)cc3s2)nnc1-c1ccoc1C — higher, 22.8%
- CCn1c(SCC(=O)NC2CCCC2)nnc1-c1ccoc1C — lower, -16.6%
- CCn1c(C(C)C)n[nH]c1=S — lower, -33.5%
- O=S(=O)(Nc1ccccc1Br)c1cccs1 — lower, 1.13%
- C[C@@H]1CC[C@@]2(OC1)O[C@H]1C[C@H]3[C@@H]4CC=C5C[C@@H](O)[C@H](O)C[C@]5(C)C4CC[C@]3(C)[C@H]1[C@@H]2C (stereo not given in full) — lower, 0%
- O=C1Nc2cc(C(=O)N3CCN(c4ccc(F)cc4)CC3)ccc2NC1CSCc1cccc(F)c1 (stereo not given) — lower, -15.5%
- CC1CCC(NS(=O)(=O)c2ccc3c(c2)CC(=O)N3)CC1 (stereo not given) — lower, 4.09%
- O=S(=O)(O)c1nc2ccccc2n1Cc1ccc(Cl)cc1 — lower, 2.35%
- CCn1nc(NC(=O)c2ccco2)c2cc3ccc(C)cc3nc21 — higher, 33.6%
- Cc1ccnc(NC(=O)c2ccco2)n1 — higher, 16.6%
- CC(=O)c1nc2ccccc2n1Cc1ccccc1 — higher, 14.4%
- CC(=O)NC(C)c1nc2ccccc2n1Cc1ccccc1F (stereo not given) — lower, -30.6%
- CCC(=O)NCCc1nc2ccccc2n1CC — lower, -31.7%
- CCOC(=O)C1CCN(S(=O)(=O)c2ccc3c(c2)N(C(C)=O)CCO3)CC1 — lower, 2.26%
- CCN1CCCC1CNC(=O)c1cc2cc(OC)c(OC)cc2[nH]1 (stereo not given) — lower, -10.7%
- CCn1c(SCC(=O)Nc2ccc3c(c2)OCCO3)nnc1C(C)C — lower, -24.1%

For `COc1ccc2c3c(c(=O)oc2c1)C1O[C@](CCCCN2C(=O)c4ccccc4C2=O)(Cc2c1ccc1ccccc21)O3`, the activity change, negative = inhibition was -28.3% [at 10 µM].
